CD11b adhes enh: enhancers of CD11b/CD18 adhesion to fibrinogen, primary screen, K562 cells, luminescence; Integrin beta-2 (Homo sapiens) + Integrin alpha-M (Homo sapiens), P05107+P11215; ATPlite luminescence; activation, % at 10 µM; 0.07% of 93,000 active; AID 1499, 2009;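 active = 10 µM primary screen giving 50% or more activity, confirmed by 40% or more on retest at that dose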
Cav3 T inh: Cav3.2 calcium influx blockers – cell-based, Fluo-4 calcium fluorescence, FDSS, MLSMR library, primary screen | Voltage-dependent T-type calcium channel subunit alpha-1H (Homo sapiens), O95180 | Cav3.2-expressing cells; active compounds read low | B-score at 10 µM | 4% of 100,000 active;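 active = single-dose well whose peak fluorescence ratio is a statistical outlier from its plate by either plate-standardised score or position-corrected B-score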
Target sequence (O95180 whole entry, looked up): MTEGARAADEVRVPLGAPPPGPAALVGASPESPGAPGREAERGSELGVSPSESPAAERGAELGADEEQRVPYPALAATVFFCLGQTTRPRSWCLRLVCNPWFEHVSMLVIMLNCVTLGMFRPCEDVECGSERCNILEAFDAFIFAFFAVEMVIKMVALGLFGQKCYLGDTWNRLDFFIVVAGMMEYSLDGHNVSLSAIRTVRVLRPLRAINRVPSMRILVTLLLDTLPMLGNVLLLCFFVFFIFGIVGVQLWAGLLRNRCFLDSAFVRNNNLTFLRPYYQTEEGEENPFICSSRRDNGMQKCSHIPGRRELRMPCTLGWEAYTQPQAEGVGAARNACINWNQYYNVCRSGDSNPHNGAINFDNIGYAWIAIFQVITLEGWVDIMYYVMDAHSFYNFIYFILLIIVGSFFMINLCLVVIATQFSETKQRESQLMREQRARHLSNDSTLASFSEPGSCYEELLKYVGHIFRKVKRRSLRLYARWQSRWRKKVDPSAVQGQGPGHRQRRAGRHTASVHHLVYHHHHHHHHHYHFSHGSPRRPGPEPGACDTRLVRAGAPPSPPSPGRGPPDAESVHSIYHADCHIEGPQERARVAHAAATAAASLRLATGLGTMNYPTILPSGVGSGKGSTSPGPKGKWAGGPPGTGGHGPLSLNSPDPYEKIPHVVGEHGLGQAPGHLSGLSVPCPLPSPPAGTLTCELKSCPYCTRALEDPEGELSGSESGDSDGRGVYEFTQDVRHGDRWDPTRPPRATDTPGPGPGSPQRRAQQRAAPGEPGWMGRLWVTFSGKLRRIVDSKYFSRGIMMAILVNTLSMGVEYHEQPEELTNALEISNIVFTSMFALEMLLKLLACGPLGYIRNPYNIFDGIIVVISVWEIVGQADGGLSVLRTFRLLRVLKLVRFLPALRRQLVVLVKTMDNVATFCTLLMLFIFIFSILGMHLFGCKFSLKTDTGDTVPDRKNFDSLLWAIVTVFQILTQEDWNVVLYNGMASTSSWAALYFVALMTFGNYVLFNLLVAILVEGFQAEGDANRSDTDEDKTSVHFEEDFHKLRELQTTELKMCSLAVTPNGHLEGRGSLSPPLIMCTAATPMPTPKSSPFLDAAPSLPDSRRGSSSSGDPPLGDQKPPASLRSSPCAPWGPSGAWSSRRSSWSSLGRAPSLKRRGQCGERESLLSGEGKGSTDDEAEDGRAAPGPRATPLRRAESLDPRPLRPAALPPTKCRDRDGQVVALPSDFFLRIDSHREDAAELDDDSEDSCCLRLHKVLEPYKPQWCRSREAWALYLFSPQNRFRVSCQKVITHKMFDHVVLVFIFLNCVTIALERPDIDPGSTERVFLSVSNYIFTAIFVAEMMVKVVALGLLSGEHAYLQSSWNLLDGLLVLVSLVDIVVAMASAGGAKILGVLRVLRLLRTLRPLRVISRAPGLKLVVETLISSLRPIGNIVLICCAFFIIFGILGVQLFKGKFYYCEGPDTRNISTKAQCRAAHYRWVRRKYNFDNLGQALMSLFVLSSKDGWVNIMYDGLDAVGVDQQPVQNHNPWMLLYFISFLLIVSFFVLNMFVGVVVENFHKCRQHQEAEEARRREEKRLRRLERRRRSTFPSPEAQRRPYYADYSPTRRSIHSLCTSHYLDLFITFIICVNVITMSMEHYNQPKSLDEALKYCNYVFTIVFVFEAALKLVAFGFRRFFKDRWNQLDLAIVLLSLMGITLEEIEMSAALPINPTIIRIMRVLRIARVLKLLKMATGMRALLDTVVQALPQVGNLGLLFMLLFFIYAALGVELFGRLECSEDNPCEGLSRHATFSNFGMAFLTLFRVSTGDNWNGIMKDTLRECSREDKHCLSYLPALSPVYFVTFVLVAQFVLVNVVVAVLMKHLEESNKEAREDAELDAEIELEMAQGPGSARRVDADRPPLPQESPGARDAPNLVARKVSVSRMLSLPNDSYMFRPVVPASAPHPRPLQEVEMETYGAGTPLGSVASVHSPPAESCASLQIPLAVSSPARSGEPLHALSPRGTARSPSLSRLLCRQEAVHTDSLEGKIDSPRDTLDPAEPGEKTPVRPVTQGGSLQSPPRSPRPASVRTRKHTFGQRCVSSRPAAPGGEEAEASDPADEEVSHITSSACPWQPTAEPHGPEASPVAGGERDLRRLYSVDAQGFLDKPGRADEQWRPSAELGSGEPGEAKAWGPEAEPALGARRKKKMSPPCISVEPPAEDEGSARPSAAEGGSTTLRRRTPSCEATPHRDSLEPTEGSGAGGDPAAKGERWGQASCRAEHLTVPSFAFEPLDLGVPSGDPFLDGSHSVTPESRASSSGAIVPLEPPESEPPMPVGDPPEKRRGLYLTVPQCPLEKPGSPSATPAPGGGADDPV
CD11b adhes inh: inhibitors of CD11b/CD18 adhesion to fibrinogen, primary screen, K562 cells, luminescence | ATPlite luminescence; Mn2+ added to activate the integrin | Integrin beta-2 (Homo sapiens) + Integrin alpha-M (Homo sapiens), P05107+P11215 | inhibition, % at 10 µM | 0.54% of 93,000 active;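 active = primary inhibition of 50% or more at 10 µM, then 40% or more on retest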
E coli WT exp: growth inhibitors of wild-type E. coli, primary screen, strain BW25113, expanded library, OD600; OD600 absorbance; growth inhibition, % at 100 µM; 0.15% of 98,000 active;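 active = growth inhibition above about 50% at one test dose, limit read from the data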;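 note: growth measured after 20 h incubation at 37 °C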
A number is an active result; – = inactive; · = no result given. The entries come from a sample that favours hits as a whole.

SMILES	CD11b adhes enh	Cav3 T inh	CD11b adhes inh	E coli WT exp
CCC(C)(C)n1nnnc1CN1CCN(C(c2ccccc2)c2ccccc2)CC1	·	-3.4	·	·
CCOC(=O)C1(P(=O)(c2ccc(Cl)cc2)c2ccc(Cl)cc2)CCC1	–	-6.29	–	–
CCc1cc2ccc(C)cc2nc1SCC(=O)N1CCN(C(=O)c2ccco2)CC1	–	-5.1	–	–
Oc1cccc2cc3cccc(O)c3c(O)c12	·	–	·	·
CCOC(=O)C1CCC(CN(Cc2ccccc2)S(=O)(=O)c2ccc([N+](=O)[O-])cc2)CC1 (centres undefined)	–	·	–	·
Cc1cc(N2CCC(C(=O)Nc3ccc(F)cc3)CC2)nc(-c2ccccc2)n1	–	-6.89	–	–
Cc1nc2cc(NC(=O)CCS(=O)(=O)c3ccccc3)ccc2s1	–	·	–	·
COc1ccc2c(c1)c(C(=O)N/N=C/c1ccc(OC)c(OC)c1)c(C)n2C	–	·	–	·
Cc1cc(=O)[nH]c(SCC(=O)Nc2nc(-c3ccccc3)cs2)n1	–	·	–	–
Cc1ccccc1NC(=O)c1csc2c1CCCC2	–	–	–	–
CCC1(C)CC(c2nc(-c3ccc(OC)cc3)cs2)CCS1 (centres undefined)	–	·	–	·
CCOc1ccc(N2CC(C(=O)Nc3ccc(F)cc3F)CC2=O)cc1 (centres undefined)	–	–	–	–
COc1cccc(C(=O)NC2CCN(C(=O)N3c4ccccc4Sc4ccccc43)CC2)c1	–	-3.9	–	–
CC1(C)OC(=O)N(c2ccccc2)C12C=Cc1cc(Br)ccc1O2 (centres undefined)	–	-6.2	–	–
Cc1ccc(S(=O)(=O)Nc2ccccc2/C=N/c2nc3ccccc3n2C)cc1	–	·	–	·
Cc1ccc(CN2CCN(CC(=O)NC(C)CCc3ccccc3)C2=O)cc1 (centres undefined)	–	-5.7	–	–
CCc1cccc(CC)c1NC(=O)/C(C#N)=C/c1ccccc1C(F)(F)F	–	·	–	·
CCSc1nnc(NC(=O)C(Cc2ccccc2)n2cccc2)s1 (centres undefined)	–	–	–	–
COC(=O)C1N2C(=O)[C@@H](NC(=O)COc3ccccc3)[C@H]2SC1(C)C (some centres undefined)	·	–	·	·
CCOC(=O)/C=C/c1ccc2c(c1)S(=O)(=O)N(c1cccc(OC)c1)[C@H]2CC(=O)OCC	·	–	·	·
Cc1ccc(C2C(/C=C3/SC(=S)NC3=O)=C(c3cccs3)Oc3ccccc32)cc1 (centres undefined)	–	·	78	–
COc1ccc(C/C(C)=N/NC(=O)c2cccnc2)cc1	–	·	–	·
Cc1ccccc1CNc1ccc(C(CC(N)=O)NC(=O)c2ccccc2)cc1[N+](=O)[O-] (centres undefined)	·	–	·	·
COc1ccc(-n2c(Cc3cccn3C)nnc2SCC(=O)NCc2ccc(F)cc2)cc1	–	-7.1	–	–
CCC(NC(=O)c1cccc(Cn2cc([N+](=O)[O-])cn2)c1)c1ccc(C(C)C)cc1 (centres undefined)	–	-4.3	–	–
SMILES	CD11b adhes enh	Cav3 T inh	CD11b adhes inh	E coli WT exp
CN(C(=S)NC(=O)CCCOc1ccc(Cl)cc1Cl)c1ccccc1	–	-3.7	–	–
CCO[C@@H]1OC(C(=O)N2CCN(Cc3ccccc3)CC2)=C[C@H](C2CC2)[C@H]1CCCO	·	–	·	·
Cc1ccc(C)c(NC(=S)NNC(=O)c2csc3c2CCCC3)c1	–	-5.3	–	–
COc1ccc(CC(=O)N2CCN(c3ccccn3)CC2)cc1OC	–	–	–	–
COc1ccc(-n2c(Cc3cccn3C)nnc2SCC(=O)Nc2cccc(F)c2)cc1	–	-4.5	–	–
Cc1cc(C(=O)Cn2nnc3ccccc3c2=O)c(C)n1Cc1cccs1	–	-3.5	–	–
COc1cccc(-c2nc(CS(=O)(=O)CC(=O)N3CCc4ccccc4C3)c(C)o2)c1	–	-4.8	–	–
C=C(C)CSc1nncn1/N=C/c1ccc(OC)cc1	–	-6	–	–
O=C(C1CC1)N1CCc2cc(Br)cc(S(=O)(=O)NCC3COc4ccccc4O3)c21 (centres undefined)	–	-4.15	–	–
O=S(=O)(NCCOCCNS(=O)(=O)c1ccccc1)c1ccccc1	·	·	·	–
Cc1ccc(C)c(NC(=S)NNC(=O)c2csc3c2CCC(C)C3)c1 (centres undefined)	–	-5.4	–	–
COCCn1c(-c2ccc(OC(F)(F)C(F)C(F)(F)F)cc2)nc2c1c(=O)[nH]c(=O)n2CC(C)C (centres undefined)	–	–	–	–
O=C1CC2(CCCC2)Oc2ccc(F)cc21	·	–	·	·
O=C(CSc1nnc(-c2ccncc2)n1Cc1ccco1)OC1CCCCC1	–	–	–	–
CCN(c1cccc(C)c1)S(=O)(=O)c1cnc[nH]1	–	–	–	–
CCc1ccc(NC(=O)CCc2nc3cccnc3n2Cc2ccc(OC)cc2)cc1	–	-6.9	–	–
O=C(CCSc1ccc(Cl)c(Cl)c1)NC12CC3CC(CC(C3)C1)C2	–	-5.9	–	–
CCCCNS(=O)(=O)c1ccc2nc(SCC(=O)Nc3ccccc3Cl)[nH]c2c1	–	·	–	·
CCCC(=O)N(CCN(C(=O)CCC)c1ccccc1)c1ccccc1	·	-4.1	·	·
Brc1ccc(Oc2ncc(CN3CCOCC3)s2)cc1	·	–	·	–
CCn1c(SCC(=O)Nc2nc(-c3ccc(C)cc3)cs2)nnc1-c1ccccc1	–	–	–	–
C=C(C(=O)O)C1CCC2(C)CCCC(C)(O)C2C1 (centres undefined)	·	–	·	·
CCOC(=O)c1c(NS(=O)(=O)Cc2ccccc2)sc2c1CCCC2	–	-4.2	–	–
Cn1cccc1Cc1nnc(SCC(=O)Nc2ccc(F)cc2)n1-c1ccc(F)cc1	–	-4.19	–	–
CCNc1cccc2c1C(=O)N(C)C2=O	–	-4.1	–	–
SMILES	CD11b adhes enh	Cav3 T inh	CD11b adhes inh	E coli WT exp
S=C(NCc1ccco1)N1CCN(Cc2ccc(Cl)cc2Cl)CC1	·	-3.6	·	–
Cc1ccc(-c2csc(NC(=O)CSc3nc(C)cs3)n2)cc1	·	-4.6	·	·
O=C(NCc1ccccc1)C1=C[C@H](C2CC2)C[C@H](OCCCCO)O1	·	–	·	·
Cc1ccc(-c2noc(CCC(=O)NCCN3CCc4ccccc4C3)n2)cc1	–	-7.1	–	–
COc1ccc(C(=O)N(Cc2ccco2)Cc2cccs2)c(O)c1	–	-4.8	–	–
COc1ccc(-n2c(Cc3cccn3C)nnc2SCC(=O)NCc2ccco2)cc1	–	–	–	–
COCCC(=O)NC12CC3CC(CC(C3)C1)C2	–	–	–	–

High-throughput results deposited in PubChem by several laboratories.
